High-throughput results as filed in PubChem.
Mtb UGM inh: Mtb UDP-galactopyranose mutase inhibition; P9WIQ1; purified UGM, fluorescence polarization probe displacement; inhibition, % at 10 µM; hit rate 0.06% among 320,000; AID 504406; in the data active = inhibition above about 10%, passing the limit was not always enough
Mtb betalactam: beta-lactam sensitization of Mtb H37Rv; M. tuberculosis H37Rv growth with meropenem, percent inhibition; inhibition, % at 25 µM; hit rate 0.27% among 330,000; call rule not given here;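 note: growth measured after seven days incubation then overnight dye step; 0% = bacteria only wells and 100% = bacteria with antibiotic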
Mtb FBA inh: inhibits M. tuberculosis FBA enzyme | hit rate 2.3% among 360,000 | AID 588726 | inhibition, % at 1 µM | purified M. tuberculosis FBA, fluorescence read-out; in the data active = inhibition above about 27%;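 note: 0% = vehicle and 100% = reference inhibitor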
GDH-TPI inh: counter-screen for M. tuberculosis FBA inhibitors: GDH-TPI coupled enzymes; AID 588335; inhibition, % at 4.8 µM; GDH-TPI coupled enzyme counterscreen, NADH absorbance; hit rate 1.2% among 360,000; in the data active = inhibition above about 30%;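 note: 0% = DMSO wells and 100% = wells lacking the enzyme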
RecA splice inh: blocks M. tuberculosis RecA intein splicing. P9WHJ3. cell-free RecA intein splicing, fluorescence. inhibition, % (concentration not given with the values). hit rate 0.75% among 290,000; in the data active = inhibition above about 30%;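 note: 0% = vehicle wells and 100% = reference inhibitor control wells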
Rv3671c protease: inhibits the M. tuberculosis serine protease Rv3671c. P9WHR9. inhibition, % at 5.96 µM. hit rate 0.048% among 320,000; in the data active = inhibition above about 38%;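 note: extracellular domain of Rv3671c used as enzyme; 0% = enzyme with DMSO and 100% = no enzyme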
An asterisk follows results filed as active; i = inactive; x = no result shown; + = active, no number. Only some compounds are listed: those with a hit (about 4% of all), similar ones and a draw of the others.

SMILES | Mtb UGM inh | Mtb betalactam | Mtb FBA inh | GDH-TPI inh | RecA splice inh | Rv3671c protease
O=C1/C(=C\c2ccc([N+](=O)[O-])cc2)CCc2ccccc21 | 2 | -3 | 1 | 16 | x | 2
CCNS(=O)(=O)c1ccc2nc(NC(=O)c3cccnc3)sc2c1 | 0 | -4 | -1 | 70* | -10 | -1
CCOC(=O)N1CCc2c(sc3c2C(=O)NC(c2ccccc2)N3)C1 (stereo not drawn) | 3 | 2 | 58* | 12 | -3 | -31
Cc1cc(C)n2nc3nc4c(cc3c2n1)CCCC4 | 2 | 6 | + | 27 | -34 | 9
O=C1CCCN1c1ccc(C(=O)N(Cc2nnc(-c3ccc(Cl)cc3)o2)C2CC2)cc1 | 4 | -9 | 2 | -3 | 0 | 0
Oc1ccc(/C=N/NC(=S)N/N=C/c2ccc(O)cc2)cc1 | 0 | -2 | 4 | 75* | -3 | 7
COCCNC(=O)c1ccc2c3n(nc2c1)-c1ccc(C)cc1CO3 | 3 | 8 | 49* | 27 | -2 | -4
COc1ccc(C(=O)Nc2ccc(NS(=O)(=O)c3ccccc3)cc2)cc1OC | -1 | 3 | 3 | 5 | 1 | -5
Cc1noc(C)c1C(=O)OCC(=O)/C=C1/N(C)c2ccccc2C1(C)C | x | x | -2 | 15 | x | x
COc1ccc(OC)c(Cc2nnc(CCC(=O)NC3CCCCC3)o2)c1 | 4 | -9 | 0 | 14 | -4 | 3
CC1CN(C(=O)c2ccc(-c3cccc(C(F)(F)F)c3)o2)CC(C)O1 (stereo not drawn) | 3 | -2 | 4 | -8 | -1 | -2
OCC[n+]1c2ccccc2nc2ccc(N3CCOCC3)cc21 | 2 | 96 | 2 | -2 | 31* | -16
CCN(CC)S(=O)(=O)c1ccc2c(c1)c(=O)c(C(=O)NCc1ccco1)cn2C | 12* | 2 | -1 | 2 | -2 | -3
O=C1/C(=C/c2ccccc2)CN(C(=O)CCN2CCOCC2)C/C1=C\c1ccccc1 | x | x | 3 | 37* | x | x
O=S(=O)(c1ccc(Cl)cc1)N1CN2CCN(C2)C1 | 1 | -7 | -2 | 8 | 3 | -11
CN(C)/C=C/c1onc(-c2c(Cl)cccc2Cl)c1C#N | 1 | -1 | -1 | 31* | 2 | -21
Cn1c2ccccc2c2c(=O)oc3ccccc3c21 | x | x | 8 | 20 | x | x
CC(=O)Nc1cnc(-c2cc(C)c(O)c(C)c2)cn1 | x | x | 0 | 32* | x | x
CN(C)C(=S)NCc1ccccc1 | 0 | 4 | 5 | 1 | 2 | 2
Cc1cc(-c2ccccc2)c2ccc(NC(=O)C(C)(C)C)nc2n1 | 0 | 6 | 14 | 46* | 1 | 6
CCN(CC(=O)Nc1ccc(OC)cc1)C(=O)c1cc(S(=O)(=O)N(C)C)ccc1N1CCCC1 | -4 | -8 | -1 | -1 | 4 | -1
CCOC(=O)c1cc2c(=O)n3ccccc3nc2n(Cc2ccco2)c1=NC(=O)c1ccc(OC)cc1 | 3 | 5 | 115* | 11 | -73 | 3
CCn1c(=O)c2ccccc2n(Cc2ccccc2C)c1=O | -2 | -2 | 4 | 6 | 2 | 4
CCOc1c(Cl)cc(/C=C/C(=O)N(CC)CC(=O)NCc2cccs2)cc1OC | 0 | -19 | 7 | 8 | 0 | -6
CC(Nc1c[nH]c(=O)[nH]c1=O)c1ccccc1 (stereo not drawn) | 0 | 10 | 1 | 1 | 61* | x
SMILES | Mtb UGM inh | Mtb betalactam | Mtb FBA inh | GDH-TPI inh | RecA splice inh | Rv3671c protease
CN(C)/C=N/c1ncc(C(=O)c2ccccc2)s1 | -6 | 4 | 1 | 32* | 0 | 7
C[C@@H]1C(c2ccc(F)cc2)=NN(c2ccccc2)[C@H]1C(=O)N1CCOC1=O | x | x | 2 | 20 | x | x
CNCC(O)CN(c1ccccc1)c1ccccc1 (stereo not drawn) | -1 | -10 | 4 | -11 | 40* | 1
Cc1occc1-c1nnc(SCC(=O)NC2CC2)n1C(C)C | -2 | 4 | -2 | 6 | 1 | -1
CCCCCn1c(=NC(C)=O)c(C#N)cc2c(=O)n3ccccc3nc21 | -1 | 7 | 133* | 13 | -315 | 8
CCOc1ncccc1C(=O)OCC(=O)N1CCN(S(=O)(=O)c2ccc(Cl)cc2)CC1 | -1 | -2 | -3 | -5 | -3 | 6
